FBW7 act = FBW7 E3 ligase activators, primary screen, biochemical, AlphaScreen, human. F-box/WD repeat-containing protein 7 (Homo sapiens), Q969H0. AlphaScreen FBW7–phospho-cyclin E peptide binding, activator screen. normalized activity (activation), % at 26.1 µM. 0.13% of 650,000 active. AID 1259310, 2017; in the data active = normalized activity above about 1.9%;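 note: purified mutant Fbw7 with reduced substrate affinity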
GPR151 ag = activators of human GPR151, primary screen, cell-based, PathHunter beta-arrestin, luminescence; G-protein coupled receptor 151 (Homo sapiens), Q8TDV0; PathHunter beta-arrestin GPR151 cells; activation, % at 11.2 µM; 1% of 650,000 active; AID 1508602, 2020; in the data active = activation above about 4.9%;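 note: 0% = median of compound wells and 100% = cells with positive control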
Target sequence (Q8TDV0 whole entry, looked up): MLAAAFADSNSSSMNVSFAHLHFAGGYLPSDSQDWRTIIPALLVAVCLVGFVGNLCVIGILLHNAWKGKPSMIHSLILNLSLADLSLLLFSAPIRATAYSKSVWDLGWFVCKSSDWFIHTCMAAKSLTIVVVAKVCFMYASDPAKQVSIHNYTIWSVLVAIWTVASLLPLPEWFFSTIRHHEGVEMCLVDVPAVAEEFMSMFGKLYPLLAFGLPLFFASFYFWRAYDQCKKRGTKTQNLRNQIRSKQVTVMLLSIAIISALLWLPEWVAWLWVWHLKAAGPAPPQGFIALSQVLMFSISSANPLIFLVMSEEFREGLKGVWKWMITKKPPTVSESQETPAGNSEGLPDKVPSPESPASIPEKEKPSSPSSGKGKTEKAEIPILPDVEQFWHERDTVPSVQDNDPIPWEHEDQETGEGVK
TEAD-YAP block = TEAD-YAP interaction inhibition, primary screen, TEAD-YAP interaction inhibitor project, luminescence, HEK-TIYL cells; TEAD-Gal4/YAP UAS-luciferase luminescence; inhibition, % at 9.12 µM; 1.4% of 640,000 active; AID 1259422, 2018; in the data active = inhibition above about 32%;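 note: 0% = median of test compound wells and 100% = reference inhibitor wells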
MITF primary = MITF inhibitors, primary screen, biochemical, AlphaScreen, human; AID 1259374, 2018; inhibition, % at 2.6 µM; 0.91% of 650,000 active; Microphthalmia-associated transcription factor (Homo sapiens), O75030; AlphaScreen MITF homodimerization, bead proximity signal; in the data active = inhibition above about 50%;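 note: 0% = vehicle wells with protein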
GPR151 conf act = GPR151 activators, triplicate retest, confirmation, cell-based, PathHunter beta-arrestin, luminescence; shares compounds with GPR151 ag; GPR151 PathHunter beta-arrestin cells, 90 min; % of EA-reagent control over plate median; activation, % at 11.2 µM; 6,700 tested, under 10 active; AID 1508609, 2020;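 active = mean percent activation across replicates above the confirmation screen cutoff of 4.91%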
GPR119 ag = GPR119 activators in beta-arrestin cells, counter-screen for GPR151 activator project, cell-based, PathHunter beta-arrestin, luminescence, triplicate; shares compounds with GPR151 ag; 90 min; 0 = compound-well median, 100 = enzyme-acceptor control; activation, % at 11.2 µM; 0.3% of 6,700 active; AID 1508611, 2020;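 active = mean percent activation in the counterscreen above 29.09%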;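 note: counterscreen on off-target GPR119 to flag nonselective hits from the GPR151 activator screen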
* marks the source's active call; other numbers are inactive results; . = not tested or not shown; ! = not active in a repeat. A selection: hits, their analogues and other compounds. The true share with any hit is near 3.4%.

SMILES	FBW7 act	GPR151 ag	TEAD-YAP block	MITF primary	GPR151 conf act	GPR119 ag
O=S(=O)(c1ccc(Cl)cc1Br)N1CCN(Cc2ccccc2)CC1	0	6.2*	-6	-2	0	-9
CCOC(=O)c1sc(-c2ccccc2)cc1NC(=S)NC(=O)CN1C(=O)CCC1=O	0	7.7*	-3	6	1	7
Cc1nc(CCNC(=O)CC2C(=O)NCCN2Cc2ccccc2F)sc1C (centres undefined)	0	-2	-1	-4	.	.
O=C(NCC1CCCO1)C(Cc1ccccc1)NS(=O)(=O)c1ccc(Cl)cc1 (centres undefined)	0	0	-2	0	.	.
CCOC(=O)C1=C(C)N(C)C(SC)=NC1c1ccco1 (centres undefined)	0	6.4*	-2	9	1	5
CC1CCC(C(C)C)C(OC(=O)CN2C(=O)C3C4c5ccccc5C(c5ccccc54)C3C2=O)C1 (centres undefined)	0	-1	19	0	.	.
O=c1[nH]c2cccnc2[nH]c1=O	0	10*	7	20	0	-1
CC(C)C(NC(=O)/C(=C/c1ccccc1)NC(=O)c1ccccc1)C(=O)O (centres undefined)	0	1	-3	-11	.	.
Cn1c(=O)c([N+](=O)[O-])c(Nc2ccc(Br)cc2)c2ccccc21	0	0	9	-1	.	.
O=C(NC1CCN(C(=O)Nc2cccc(Cl)c2)CC1)C1CCCCC1	0	-1	-6	-10	.	.
Cc1ccc(NC(=O)COc2ccc(N3CC(C(N)=O)CC3=O)cc2)cc1 (centres undefined)	0	6.4*	7	7	1	7
CNC(=S)Nc1ccc(S(N)(=O)=O)cc1	0	-1	8	17	.	.
CCOC(=O)c1c(C)nc2c(c1C)/C(=N/O)CC(C)(C)C2	0	5.0*	-1	4	-1	-11
Cc1ccc2ccc(C(Nc3ccccn3)c3cccnc3)c(O)c2n1 (centres undefined)	0	-1	10	1	.	.
O=C(CSc1nnc2c3ccccc3n(CCc3ccccc3)c2n1)Nc1ccc(F)c(F)c1	0	-1	8	10	.	.
CCCn1nnnc1SCC(=O)Nc1cccc(NC(C)=O)c1	0	5.2*	-3	-8	2	7
Cc1c(C(=O)N(C)C)sc2c1c(=O)n(-c1ccc(Cl)cc1)c(=O)n2CC1OCCO1	0	6.0*	4	11	1	-4
O=C(O)CN=C(NS(=O)(=O)c1ccccc1)c1ccccc1	0	4.9*!	14	-2	0	13
CCc1ccc2c(c1)/C(=C/C(=O)c1cccs1)C(=O)N2	0	17*	0	-26	1	-3
Cc1cc(C)c2nc(N(CCn3cccn3)C(=O)C3CC3)sc2c1	0	6.1*	-7	9	0	-2
Cc1cc(S(=O)(=O)N2CCCCC2)ccc1Br	0	-1	-3	-1	.	.
NC(=O)c1ccccc1Nc1ccnc(Nc2ccc(N3CCOCC3)cc2)c1	0	0	27	-5	.	.
CC1CCCC(NS(=O)(=O)c2cc3c(cc2Cl)NC(=O)CO3)C1C (centres undefined)	0	7.8*	4	14	0	6
COc1ccc(-c2nnc(SCC(=O)Nc3ccc(N4CCOCC4)cc3)o2)cc1	0	6.1*	17	0	-1	-8
CC1(C)CC(=O)c2c(oc3c(Cl)cc(NS(=O)(=O)c4ccc5ccccc5c4)cc23)C1	2	10*	0	19	1	14
SMILES	FBW7 act	GPR151 ag	TEAD-YAP block	MITF primary	GPR151 conf act	GPR119 ag
S=C(NCCc1ccccc1)NCC(c1cccnc1)N1CCOCC1 (centres undefined)	0	9.3*	3	-4	1	9
CN(CCC#N)c1ncnc2c1oc1ccccc12	0	10*	-9	-7	0	4
CCOC(=O)c1c(NC(=O)CN2CCOCC2)sc(C)c1C	0	1	5	1	.	.
Cc1cc2c(cc1C)CN(c1ccc(/C=N/NC(=O)CC#N)cc1)C2	1	0	-6	11	.	.
CN(C)CCCN(Cc1ccc2c(c1)OCO2)C(=O)NC1CCCCC1	0	5.2*	-1	6	0	-3
CC(C)c1ccc(-c2nn(-c3ccccc3)c(=O)c3ccccc23)cc1	0	5.2*	2	-6	1	-5
c1ccc(CNc2nc(Nc3ccc4ncccc4c3)nc3c2ncn3-c2ccsc2)cc1	0	-2	12	2	.	.
CCC(C)CC(=O)N1CCc2nnc(CNC(=O)CCc3cccnc3)n2CC1 (centres undefined)	0	9.0*	4	6	0	-6
CC(C)CC(=O)Nc1ccc(C(=O)CN2C(=O)C(=O)N(Cc3ccccc3)C2=O)cc1	0	0	7	8	.	.
CCOC(=O)CN(c1ccccc1Cl)S(=O)(=O)c1ccc(F)cc1	0	23*	7	-2	0	5
Cc1n[nH]c(C)c1CCC(=O)O	0	4.9*	0	-1	-1	-3
c1ccc(CN2CCOCCOCCOCCOCCOCC2)cc1	0	0	-1	3	.	.
COc1ccc(Cc2nnc(SCC(=O)Nc3ccccc3OC)n2-n2cccc2)cc1	0	11*	17	3	-1	-18
O=C1c2ccc([N+](=O)[O-])cc2C(=O)N1CCCCN1C(=O)c2ccc([N+](=O)[O-])cc2C1=O	0	2	1	0	.	.
CCCNc1ccc2ncc(-c3cc4ccccc4s3)n2n1	0	3	-11	-13	.	.
CCc1ccccc1NC(=O)CCC(=O)OCC(=O)c1ccc([N+](=O)[O-])cc1	0	1	5	23	.	.
COCCNc1c(-c2ccc(OC)c(O)c2)nc2cnccn12	0	-1	-9	-5	.	.
Cc1c(C#N)c2nc3c(c(-c4ccccc4)c2n1-c1ccccc1)CCCC3	0	6.1*	6	-1	0	-8
COC(=O)c1c(NC(=O)CSc2nnc3cc(C)c4ccccc4n23)sc2c1CCCC2	0	0	-6	-8	.	.
Cc1cc2nc3c(=O)n(C4CCCCCC4)c(=O)[nH]c3nc2cc1N	1	5.1*	-20	5	2	8
CC(C)n1cnc2c(NCCc3ccc(O)cc3)nc(-c3ccc(C(=O)NC4CC4)cc3)nc21	1	-1	25	14	.	.
